Drawing on PubChem BioAssay AID1645855 (Buhrlage Lab, Dana-Farber Cancer Institute and Novartis …, 2021), this text covers inhibition for 53 molecules.

The structures appear in SMILES notation. Out of some 47,000 compounds screened, about 3,100 (6.6%) were called active. Only a selection was taken, and actives are over-represented in it overall. Values without a mark were called inactive. Rule as the data show it: active = inhibition above about 30%; inactive = the rest.

Ubiquitin carboxyl-terminal hydrolase 17-like protein 5 (Homo sapiens), sequence (A8MUK1 whole entry, looked up): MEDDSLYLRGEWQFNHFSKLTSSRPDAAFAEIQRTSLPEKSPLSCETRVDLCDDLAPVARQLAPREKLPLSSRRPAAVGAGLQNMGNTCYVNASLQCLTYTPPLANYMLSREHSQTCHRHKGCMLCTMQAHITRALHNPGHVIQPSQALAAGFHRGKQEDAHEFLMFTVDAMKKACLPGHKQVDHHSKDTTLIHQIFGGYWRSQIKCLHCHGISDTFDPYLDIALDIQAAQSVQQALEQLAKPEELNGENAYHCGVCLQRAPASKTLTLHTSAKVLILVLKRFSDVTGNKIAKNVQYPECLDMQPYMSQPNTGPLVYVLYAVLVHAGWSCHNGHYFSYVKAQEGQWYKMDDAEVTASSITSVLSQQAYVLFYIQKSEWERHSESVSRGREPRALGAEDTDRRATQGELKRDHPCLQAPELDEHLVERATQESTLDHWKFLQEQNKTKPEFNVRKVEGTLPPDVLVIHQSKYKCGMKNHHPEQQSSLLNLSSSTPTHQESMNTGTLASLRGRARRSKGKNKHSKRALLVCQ

The test has as its target Ubiquitin carboxyl-terminal hydrolase 17-like protein 5 (Homo sapiens) (UniProt A8MUK1). The test is described as follows: blocks human USP17 ubiquitin-rhodamine cleavage (AID 1645855). The settings on record: purified USP17, Ub-rhodamine cleavage fluorescence, 3 h; at 50 µM; hits give high values.
The term inhibition denotes the drop in the measured response relative to a control, in per cent. Consider `Cc1ccc(NCc2cc3c(C)nn(-c4ccccc4)c3[nH]c2=O)cc1C`, for which the inhibition is -32.1%.

Consider `CSc1nc2c(c(Nc3ccc(C(C)=O)cc3)n1)CCC2`, for which the inhibition is 61% (active).

In the case of `Cc1ccccc1NC(=O)CSc1nnc(C2CC2)n1Cc1ccccc1`, the inhibition was -1.39%.

Regarding `Cc1ccc(NC(=O)c2ccc3c(c2)N(S(C)(=O)=O)CC3)cc1C`, the inhibition was -24.5%.

`O=C(NC1CCCC1)C1c2cc(Br)ccc2OCC(=O)N1C1CCCC1` (stereo not drawn): the inhibition is -0.00685%.

For `COc1ccc(-c2ccc(CCC(=O)NCc3ccccc3)o2)cc1`, the inhibition is 34.6% (active).

Consider `CC(NC(=O)CN1C(=O)C2CCCN2C(=O)c2ccc(F)cc21)c1ccccc1` (stereo not drawn), for which the inhibition was -12.4%.

Consider `CNC(=O)c1sc2nccnc2c1C1CCN(c2ccncn2)CC1`, for which the inhibition is -8.22%.

`CC(C)NC(=O)[C@H](C)NC(=O)N1CCn2c1nc1ccccc12`: the inhibition was -12.1%.

For `Cc1sc(NC(=O)c2ccccn2)nc1-c1ccc2c(c1)CCN2C(=O)C(C)C`, the inhibition was -11.3%.

Turning to `O=C(C1CCCN(S(=O)(=O)N2CCOCC2)C1)N1CCN(Cc2ccccc2)CC1` (stereo not drawn), the inhibition is -0.311%.

As to `CCc1ccc(NC(=O)Cn2cnc(S(=O)(=O)N3CCOCC3)c2)cc1`, the inhibition was 24.3%.

As for `COc1ccc(-c2cc(C(=O)N3CCCC3c3cc(C)on3)no2)cc1` (stereo not drawn), the inhibition is 0.23%.

Consider `O=C(Cc1ccccc1)N1CCN(c2ccc(N3CCCC3)nn2)CC1`, for which the inhibition is 15%.

With `CSCC[C@H](NC(=O)N1CCn2c1nc1ccccc12)C(=O)NCc1ccc2c(c1)OCO2`, the inhibition was 14.2%.

With `COc1ccc(-c2noc(-c3ccc(N(C)Cc4ccco4)nn3)n2)cc1`, the inhibition is 30.7% (active).

On to `CCCOc1ccc(-c2csc3ncn(CCc4ccccc4)c(=O)c23)cc1`, for which the inhibition is 13.1%.

`CCC(Oc1ccccc1)C(=O)NCc1ccc2c(c1)OCO2` (stereo not drawn): the inhibition is -0.19%.

On to `CN1CCN(S(=O)(=O)c2cccc(C(=O)Nc3cccc(S(N)(=O)=O)c3)c2)CC1`, for which the inhibition was -6.3%.

Take `Cc1nn2c(S(=O)(=O)NCc3ccccc3F)c(C)nc2s1`: the inhibition is 18.9%.

Turning to `COc1ccc(N(Cc2cc(=O)[nH]c3ccccc23)C(=O)c2ccc(Cl)cc2)cc1`, the inhibition is 39.6% (active).

As to `Cc1nc(-c2cccc(NC(=O)C3CCN(c4ccccc4)C3=O)c2)no1` (stereo not drawn), the inhibition was 52.3% (active).

Turning to `c1coc(CNc2nc(Nc3cccc4ccccc34)nc3ccccc23)c1`, the inhibition is 83.4% (active).

With `CCOc1ccc(Nc2nc(O)c(CC(=O)Nc3cccc(C)c3)s2)cc1`, the inhibition is 7.74%.

For the molecule `Cc1cnc2nc3c(cc2c1)CN(S(=O)(=O)c1cccc2cccnc12)CC3`, the inhibition is -136%.

As to `CCOc1ccc2nc(NC(=O)CN3CCC(C(N)=O)CC3)sc2c1`, the inhibition is -0.089%.

Consider `c1ccc(-c2ccc(NCc3ccc4c(c3)OCO4)nn2)cc1`, for which the inhibition was 71.6% (active).

On to `COc1cccc(NS(=O)(=O)c2ccc(-c3coc(C)n3)cc2)c1`, for which the inhibition is 0.103%.

In the case of `O=S(=O)(Cc1ccccc1)N1CC2(CCN(CC3CCCC3)CC2)C1`, the inhibition is 0.208%.

On to `CC(NC(=O)c1csc(C(=O)NC2CC2)n1)c1ccc(F)cc1` (stereo not drawn), for which the inhibition is 7.32%.

`Cc1sc(NC(=O)CS(=O)(=O)c2ccc(F)cc2)c(C(N)=O)c1C`: the inhibition was -84%.

`COc1ccc(CNC(=O)c2[nH]nc3c2CCc2ccccc2-3)cc1`: the inhibition was 67.3% (active).

`Cc1cc(C)n2nc(CN(Cc3ccccc3)C(=O)c3ccccc3)nc2n1`: the inhibition is -5.53%.

For `CCN1CCC2(CC1)OC(=O)C(C)=C2C(=O)Nc1cc(C)ccc1C`, the inhibition is -4.59%.

Take `CCOc1ccccc1NC(=O)Cn1c(=O)n(-c2ncccc2C(=O)OC)c(=O)c2cccnc21`: the inhibition was -0.0478%.

On to `O=C(CC1C(=O)OCCN1Cc1ccccc1)Nc1cccc(F)c1` (stereo not drawn), for which the inhibition was -10.1%.

Consider `COc1ccc(Cl)cc1NC(C)c1nc2sc(C)c(C)c2c(=O)[nH]1` (stereo not drawn), for which the inhibition is -21.9%.

For `CCN(CC)c1nc2ccccc2nc1C(=O)Nc1ccc(N2CCOCC2)cc1`, the inhibition is -6.91%.

As for `Cc1cccc(NS(=O)(=O)c2ccc3nnc(C)n3c2)c1`, the inhibition was 4.3%.

For `C=C1CCC2[C@](C)(CCC[C@]2(C)C(=O)OC)[C@H]1CCc1ccoc1C[N+](C)(C)Cc1ccccc1` (stereo partly drawn), the inhibition was 31.1% (active).

For the molecule `Cn1c(CCN2CCCC2)nc2cc(NC(=O)c3cccc([N+](=O)[O-])c3)ccc21`, the inhibition is 16.8%.

Consider `COc1cc(OC)cc(C(=O)Nc2ccc(S(=O)(=O)Nc3cc(C)on3)cc2)c1`, for which the inhibition is 3.28%.

Turning to `CCCCn1c(=O)[nH]c2cc(-c3nc(-c4ccccn4)no3)ccc2c1=O`, the inhibition is -20.4%.

With `COc1ccccc1CNC(=O)c1ccc(-n2nc(C)c3c2CCCC3=O)cc1`, the inhibition is -3.98%.

On to `COc1c(O)c2c3c(c1O)C(=O)[C@@]1(O)C(=C3C(C)=CC2=O)O[C@@H](C)C1(C)C`, for which the inhibition was 37.6% (active).

For the molecule `COc1ccc(-c2noc(-c3cccc(OCC(=O)NC(C)C)c3)n2)cc1`, the inhibition is -0.296%.

In the case of `Cc1nnc2c(NC(=O)Cc3cccc(C(F)(F)F)c3)cccn12`, the inhibition is -9.8%.

Turning to `N#Cc1ccc(NC(=O)COC(=O)c2ccc3ccccc3n2)cc1`, the inhibition was -197%.

For the molecule `CC(C)Cc1nc2sc3c(N(CCO)Cc4ccccc4)ncnc3c2c2c1COC(C)(C)C2`, the inhibition is 29.6%.

Take `Cc1ccc(CNc2nnc(-c3nnc(C)o3)c3ccccc23)cc1`: the inhibition was 3.95%.

Take `O=C(C1CCc2nc(N3CCOCC3)ncc2C1)N1CCCCCC1` (stereo not drawn): the inhibition is -6.44%.

For `Cc1ccc(CNC(=O)CC(c2ccccc2)c2ccccc2)cc1`, the inhibition was 24.3%.

For `COc1ccccc1CN1C(=O)c2cc3occc3n2CC1(C)C(=O)NC1CCCCC1` (stereo not drawn), the inhibition is 6.42%.
